This is an account of results in the supplement of paper PMC12632987.

B1: GBRAP_53_6413 (protein)
chain: AEAEIAALRAEVKATARAAAAADEATLAALVAEIGALLAALKAAGMPDEELTALAEEVARTLRAAGAPDSALVALAGHLAALGLEEATAAVAEEAVEELE
B2: GBRAP_35_5548 (protein)
chain: DSDEETAEMLVDTIEDIVEALPDVSEEDRVALAEAALRLARDLVELQPKNKELIKRAIEALERIKEIIEESDLPEEVRERLVREIEELIEELKKILEENE
B3: GBRAP_35_5549 (protein)
chain: DSDREIAEMLVDTIEDIVEALPDVSEEDKIALAKAAIRLARDLVELKPKDEELIKRAIEALERIKEILEESDLPEEDKEELIEEIEELIEELKKLLEENK
B4: GBRAP_122_2955 (protein)
chain: SKEEEVERLVEETVEAAKKGDFAATILEALKEAAERFDAESLIRLAERLAERARELGKEAEAALAFATAAQWLLEERPELAEAADRLLELADELLDLLEE
B5: GBRAP_166_4966 (protein)
chain: MEEEIKEEFKKYLEELKEKMKKANEEEKLELLAEAAEKLREAKEAGVSRETLRELIRYLIELAKEVGLTDSQVYGALSILADLDEEEIDILEEEIAEVRA
B6: GBRAP_166_4889 (protein)
chain: STEEAIREIERLAEEAIANIAALTPEELLAVFIEMVEIVERAGATPELRAALAEAAARIVAAAVAAGRDWDEVESLALAAVGDDEELLDAVEATLAALRA
B7: GBRAP_74_6553 (protein)
chain: SAALKKEIDAAAKAGDADKLIKLARKAVKEGDIDVAVHALGQLAKLAVKKAKAGDYDELDKLIDAIVEILEKVPDEALTDETWKAIAAAIKAAIEAEKAR
B8: GBRAP_160_4776 (protein)
chain: SEKEEKLKKKIKEAKEEILESIDTLSPEETLTVAIGETGDIIMEAEELEFDNEELLDSIDEIMDELIEELEKNKNASPEEKKKIVEEKFEKLLKELEKLT
B9: GBRAP_160_4428 (protein)
chain: SEKLKKAKEKIEEIIEETVEMMKGQSAEERQVLVRVARGEIILELEELGLLTDEVDEVIDEEFDEIVEYIAENPDISDEELRELLEEAREKILKELEKVS
B10: GBRAP_14_3860 (protein)
chain: VEALVKAVERTAESTKELIAEIAPEHAEEIKAKVEELAKEIIEKIKKENLNIEEVEELVDEAAEKLGAYMREKGYLSDTEIAAFKAHLLSEFLLELEEIE
B11: GBRAP_160_4725 (protein)
chain: EEEIKEFVEEFREEFLETLELTKDESKENAKALFRGTAGEILQDAFENPFLTDEQEDVVAEILDELVEELEKNFDASLEEKKEIVEEKMEELLEKLLELS
B12: GBRAP_128_3486 (protein)
chain: STEEVVAKTKELMEKIKNSSLEEVEEIARELVELLGQADPESREAATEVILEKLKELSAEKLEILADVLRERQPELDPFGAEQAAEIQVEALNEAEEKEE
B13: GBRAP_52_6312 (protein)
chain: MHERMRELAEELLELMLAGDREGARALAREIVATLSEEELLLLAEELAELAEELDEEELEKAAELLFILEDEMEAAGVDERVIAEMLGIIITAIYKAEQK
B14: GBRAP_52_6313 (protein)
chain: MREEMRAQAEELLALMLAGDRDGARALAEELVATLSEEELLLLAEELAKLSETLNAEELDKAMELLEILEDVMEEAGVDERVIAEIRGIVITAIYKAEQK
B15: GBRAP_96_7095 (protein)
chain: MLEEAKKLVKELIKALDTDPEKAEELAKKLLEFPVEVVTEALVEVVKKPEDAAKIAKLLLKLGDEKAEEVLLEAAEKAPGDISKAIIDAMEAYEKEQEAA
B16: GBRAP_128_3565 (protein)
chain: STAELVAEARALLAAIKAADAEEARALAERLADLIAAASPEARAAIVETILARLPELTAEQLDILADVFAARRATADPAVAEALAEIQVEALNVREEKEE
B17: GBRAP_14_3799 (protein)
chain: MEEREKAIEEITEETLEILEEILADAPEEVRERVLELVEEARERIIKEKLSPDEIAELEDELLEEVAKILADAPPEVRAQVLAAISVGMGEIILEVEELE
B18: GBRAP_160_4163 (protein)
chain: MEEAEELIKEVEEETKEAIELIEGESIEQRKVIIAGHFGVIIMTLFESDVVSDEVVDFAVELRDELVKWIDENPDASLEEIKKKIKEAEKKIKEKIKKDA
B19: GBRAP_35_5613 (protein)
chain: EDVQLAVDSFVDMAEAIIELIPEIDDETLAALAQSLIKFAKSLLKEEKNNKEALEKIKEAMEKLLEALKKYRSDNPLIQKVAKEVQEVIKEAEKAIKEVK
B20: GBRAP_52_5915 (protein)
chain: MSAELEAKLDEMLAAVKAGKLEEARAIAREIVESLDDEELRELVELFAERVRAAPLEDLPAWWRLAEILAEELEEAGKDEVLADDLLNRTAAAIYEKLQA
B21: GBRAP_160_4375 (protein)
chain: SEELKELIKEIEELKKEFEELAKDLSPEEVKILAKGVLSEIAALVFENEAVSEETKDKIMEIIDKALEELDKLKDASPEEIVAVTTEAVNEIIELIKKEI
B22: GBRAP_14_3854 (protein)
chain: MEKLIAAVKKTAEAAIEFAKELLPEHAEEVGKKIKELAEKIIEKIKKENLNKEEVAELIRKMAEELGKFIKEKGYASDEEIAAFKAFIENEALLELEKVE
B23: GBRAP_52_5907 (protein)
chain: MKEELEKILNEIIEAVKAGKLEEARKIARELAEKYDDETLEEFIELFAEMVLEAPEEDLPYYWKAAEILAEEFEREGKDEVLADLLLSRTAAAIYEKLQR
B24: GBRAP_26_5463 (protein)
chain: MDEAFRAALDAVDAAAATLPNPNAAAAVTAEAATVLEELEEAIEAGEDIAAAVAAARDELLAAARAIGEEEGLPAATIAAMEATLTAIFDALEAALKAAA
B25: GBRAP_26_5467 (protein)
chain: MDAAFAAARDRIDAIAAKLPDPRAAAALRALADTELLELEERIEAGEDIDAAVDAARDAFLAEAREILEDAGLPEELIAKTLAEFEAVFDDLRAALKAAQ
B26: GBRAP_52_6357 (protein)
chain: KLEEALALLERALEAMLAGREDEARAILREIVETYDDETILAAFERLAEKILGKSVEEAEAFLDLALLLADVMDELGRDEAVGDEIEAIAAKAYMTVLEK
B27: GBRAP_160_3973 (protein)
chain: SEEVEELKKEIKELFDEAKKLIEGESYEERLTIIKVMVGDILLLADENPLISDEVEDKIDEIGDELIETIEKNPDLTDEEIKKLIDEAEEKILKTIDEAF
B28: GBRAP_43_5767 (protein)
chain: SKELVEGAFETAILLLEDPSISEETKVKAIIAAMELAADEGYVDKELLEKVVELAGKTLSKESLEKILKAAKKLAKEYPESKEAFEEAAKKLEEAIAKKE
B29: GBRAP_64_6486 (protein)
chain: EEEIKKLHEETLKQAKKLVELLKDSSEELQKQAKEVLELIEKSKEASLEEAAKLLAEAAKLLNELLKSPELTEEQKDQVAETLDLVSELLWLVVEKELEK

The full ranking holds about 4,500 sequences; the median of “median log2 fold change of GCK-ALFA target abundance (FLAG IP / Myc IP barcode read proportion)” is about 0.078, and the lowest 2% start at about -0.6. This is one part of a sample in which the lowest values are shown more often than they occur.

Sequence of GABARAP, O95166 (O95166 whole entry, the tested form may be a part): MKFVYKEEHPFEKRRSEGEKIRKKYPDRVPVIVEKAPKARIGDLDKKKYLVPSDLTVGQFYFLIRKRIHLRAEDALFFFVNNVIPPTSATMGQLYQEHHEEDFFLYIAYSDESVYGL

In this experiment the target is GABARAP, O95166. Nature of the experiment: median log2 fold change of GCK-ALFA target abundance (FLAG IP / Myc IP barcode read proportion) (log2 ratio); each designed protein is fused to an ALFA-tag nanobody in HEK293 cells to bring the named protein to FLAG-tagged glucokinase (GCK); Myc marks an untargeted standard; higher = target protein stabilised (more abundant). Conditions: target protein: 3xFLAG-MCP-GCK-ALFA reporter; HEK293 landing pad (RPLP). In outline:
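An ALFA-nanobody-fused binder library was recombined into HEK293 landing-pad cells and induced with 2 μg mL^−1 doxycycline. Cells were transfected with a plasmid expressing a FLAG-tagged target and a Myc-tagged standard. After 48 h, lysates underwent anti-FLAG and anti-Myc immunoprecipitation, and circular RNA barcodes were reverse transcribed, amplified and sequenced. Target abundance is the per-binder median log2 ratio of FLAG to Myc barcode read proportions. Barcodes needed ≥10^−7 proportion in both replicates, binders ≥3 barcodes per replicate, and a 10^−6 pseudocount was added; the two replicates were pooled.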
For the molecule B1, the “median log2 fold change” value was determined as 0.295.
The value for B2 was -0.485; that for B3 was -0.761.
In the case of B4 it was -0.119.
The value for B5 was -0.12; that for B6 was 0.108.
In the case of B7, the “median log2 fold change” value is -0.699.
In the case of B8 it was 0.018; in that of B9, 0.0554.
The value for B10 was 0.302; that for B11 was 0.0697.
The value for B12 was 0.224.
Regarding B13, the “median log2 fold change” value was -0.795.
The value for B14 was -0.0291; that for B15 was 0.344; that for B16 was 0.318.
The value for B17 was -0.611.
In the case of B18 it was 0.215; in that of B19, -0.07; in that of B20, -0.669.
Regarding B21, the “median log2 fold change” value worked out at 0.194.
In the case of B22 it was 0.381; in that of B23, -0.881.
B24: the “median log2 fold change” value turned out to be 0.261.
In the case of B25 it was 0.199; in that of B26, -0.492; in that of B27, -0.605.
In the case of B28 it was 0.243.
With B29, the “median log2 fold change” value amounted to 0.19.
